Reference: PubChem BioAssay AID602313 (National Center for Advancing Translational Sciences (NCATS), 2012)
In all, about 390,000 compounds went through this assay and about 760 (0.19%) were called active. About 3% were inconclusive and are not listed. Calls come from the whole dose curve; as a rule, active = well fitted inhibition curve with a large enough effect; inconclusive = small, poorly fitted or top-dose-only effect; inactive = flat fitted curve, though single readings scatter. Only a selection was taken, and actives are over-represented in it overall.

Assay: qHTS for Inhibitors of Vif-A3F Interactions: qHTS; note: nearly all actives have a fitted effect of over 65% in size; for activity, negative = active: % of control where 0% means no effect
Settings: HeLa A3F-eYFP + Vif (tagged APOBEC3F with the HIV-1 protein that degrades it), YFP fluorescence increase; series mostly up to 46.1 µM; activity, negative = active: at the top concentration
Procedure, shortened: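 HeLa cells stably expressing Vif plus C-terminally eYFP-tagged A3F were seeded, incubated overnight at 37 deg C, dosed with compound, incubated overnight again at 37 deg C. Yellow fluorescence (Ex 488/Em 500-530) reported blocked Vif-mediated A3F-eYFP degradation.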
Potency is the fitted concentration of half-maximal effect.

activity, negative = active, inactive:
CC(=O)N/C(=N/c1nc(C)cc(C)n1)Nc1ccc(F)cc1F -7.66%, O=C(NC1CC(=O)N(c2ccc(F)cc2)C1)C1CCCCC1 (stereo unspecified) 1.21%, O=C(CCCn1c(=O)c2cccn2c2cccnc21)NCc1ccc(F)cc1 0.614%, Fc1ccc(CN2CCc3nc(Nc4ccccc4)ncc3C2)cc1F 5.34%, O=C1c2ccccc2S(=O)(=O)c2cc(N3CCN(c4ccccn4)CC3)ccc21 2.17%, CCc1nn(CC(=O)N2CCN(c3ccc(Cl)cc3)CC2)c(=O)c2cc3occc3n12 0.0492%, Cc1ccc(-c2noc(-c3nnn(-c4cccc(C(F)(F)F)c4)c3N)n2)cc1 4.22%, Cc1ccc(-c2cc(C(=O)Oc3ccccc3Cl)no2)cc1C -1.13%, CCNC(=O)c1cc2n(n1)CCCN(Cc1ccc(C)cc1)C2=O -0.301%, Cc1cc(C)c2oc(-c3cccc(NC(=O)c4cccc(F)c4)c3C)nc2c1 1.45%, COC(=O)c1c(NC(=O)c2cc(=O)c3c(C)cc(C)cc3o2)sc2c1CCCC2 -0.264%, CC(=O)N1CCCc2cc(S(=O)(=O)N3CCC(C(=O)NCc4ccc(F)cc4)CC3)ccc21 -3.28%, CCCCNC(=O)C1CCCN(c2nnc(C)c3c(C)n(-c4ccc(Cl)cc4)nc23)C1 (stereo unspecified) 0.0194%, Cc1ncc(CO)c(/C=N/NC(=O)c2cccc(S(=O)(=O)N3CCCC3)c2)c1O 5.89%, COC(=O)c1cc(C)sc1NC(=O)CC1Nc2ccccc2NC1=O (stereo unspecified) -8%, Cc1cc(C)cc(NC(=O)CSc2nc(=O)n(CCN3CCOCC3)c3c2CCC3)c1 1.36%, CSc1ccc(C2c3c(oc4ccccc4c3=O)C(=O)N2CCCN2CCOCC2)cc1 (stereo unspecified) 8.49%, COc1ccc(Cl)cc1S(=O)(=O)N1CCC(c2ccncc2)CC1 3.97%, Cc1ccc(CSc2nc3cccnc3n2Cc2ccc(C(=O)NC3CC3)cc2)cc1 -1.49%, CCOc1ccccc1C(=O)NCc1ccc2c(c1)CCN2C(=O)c1ccc(F)cc1 -7.05%, Cc1ccc(OCCSc2nc3ccc(NC(=O)COc4ccc(C)cc4)cc3s2)cc1 -0.244%, Cc1ccc(C)c(Oc2c(C(F)(F)F)oc3c(CN4CCN(C)CC4)c(O)ccc3c2=O)c1 -3.95%, COc1ccc(C(=O)Nc2ccc(-n3nncc3-c3ccccc3)cc2)cc1OC -3.35%, COc1cc2c(cc1OC)C(COc1ccc(F)cc1)N(C(=O)c1ccccc1F)CC2 (stereo unspecified) 7.39%, COc1ccc(NC(=O)c2sc3nc(-c4cc5cccc(OC)c5oc4=O)[nH]c(=O)c3c2C)cc1 6.98%, Cc1nc2c(-c3ccccc3)c(C)nn2c(C)c1CCC(=O)NCCc1ccccc1 -7.66%, Cn1c(C(=O)Nc2cccc(C(F)(F)F)c2)cc2c(=O)n3ccccc3nc21 1.82%, Cc1ccc(Nc2c(-c3ccc(C)cc3)nc3cnccn23)cc1 -7.53%, CCCOC(=O)c1c(NC(=O)c2cc3nc(-c4ccc(OC)cc4)cc(C(F)(F)F)n3n2)sc2c1CCCC2 1.95%, CCOC(=O)c1cnc2c(C)cc(Cl)cc2c1NCCc1ccc(OC)c(OC)c1 -0.291%, CC(C)c1ccc(NC(=O)c2ccc(Cn3nc(N4CCN(c5ccccc5)CC4)ccc3=O)o2)cc1 0.981%, CC(C)c1ccc(NC(=O)c2cc(S(=O)(=O)N3CCc4ccccc4C3)ccc2F)cc1 0.749%, Cn1c(SCC(=O)N2CCCc3ccccc32)nc2ccccc2c1=O 2.28%, COc1ccccc1NC(=O)CN1C(=O)c2ccccc2Sc2ccc(C(=O)N3CCCC3)cc21 -7.22%, Cc1ccc(NC2=C(c3ccc(C(F)(F)F)cc3)C(=O)c3ccccc32)cc1F -3.21%, O=S(=O)(c1ccc(C2CCCCC2)cc1)N1CCN(c2ccc(Cl)c(Cl)c2)CC1 -4.98%

Potency, active:
COC(=O)c1cnc(Nc2cc(C)ccc2OC)c2ccccc12 31.6 µM, CCOC(=O)c1cc2n(c1N)-c1ccccc1C2=O 7.08 µM, O=C(Cc1nc2ccccc2[nH]c1=O)c1ccc(Cl)cc1 12.6 µM, Oc1[nH]c2ccccc2c1N=Nc1c(F)c(F)c(F)c(F)c1F 25.1 µM, Cc1ccc(N=Cc2c(O)n(-c3nccs3)c(=O)c3ccccc23)c(C)c1 25.1 µM
